95 compounds from PubChem BioAssay AID1578 (Sanford-Burnham Center for Chemical Genomics, 2009) can be followed below.

The structures appear in SMILES notation. Values joined by “and” are separate entries in the source; they are usually repeats but may differ in a detail not shown here. Identical values can stand only once. Hit rate of the full screen: of about 290,000 compounds, about 3,000 (1%) were called active. Cut-off read from the data, not from the text of the source: active = inhibition mostly above about 36% (no sharp cut-off); inactive = mostly below about 34%. The sample as a whole holds a higher share of actives than the screen did. A structure can be active in one record and inactive in another.

The test can be described thus: NOD1 signaling inhibitors, primary screen, cell-based, luminescence, uHTS (AID 1578).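 Note: HEK-293T reporter cells stimulated with the NOD1 agonist gamma-tri-DAP.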 As to conditions: NOD1-driven NF-kB luciferase reporter cells, at 4 µM, stronger effect = higher value.
On to `CC(=O)OC(C)(C)/C=C/C(=O)[C@](C)(O)[C@H]1[C@H](O)C[C@@]2(C)[C@@H]3CC=C4[C@H](C[C@H](O)C(=O)C4(C)C)[C@]3(C)C(=O)C[C@]12C`, for which the inhibition is 92.6% (active).
As to `O=C(Cc1ccccc1)Oc1cccc(-n2cnnn2)c1`, the inhibition is -14.2% (inactive).
With `Cc1cccc(N2CCN(CCc3ccccc3)CC2)c1C`, the inhibition is 11.9% (inactive).
`CCc1ccc(CN2CCCC(C(=O)c3sccc3C)C2)o1` (stereo not given): the inhibition was -19% (inactive).
On to `CN1C(=O)C(=Cc2cn(CC#N)c3ccccc23)C(=O)N(C)C1=O`, for which the inhibition was 1.8% (inactive).
In the case of `Cc1nn(-c2ccccc2)c2c1CC1(C(=O)N(C)C(=O)N(C)C1=O)C1CCCCN21` (stereo not given), the inhibition was -10.6% (inactive).
As for `CCOC(=O)Cc1csc(NC(=O)c2c(O)c3ccccc3n(CCC(C)C)c2=O)n1`, the inhibition was -27.7% (inactive).
The result for `Cc1cc(C)cc(N2C(=O)NC(=O)/C(=C\C=C\c3ccco3)C2=O)c1` reads 67.1% (inactive).
For `CCOC(=O)CNC(=O)CNC(=O)C(Cc1ccc(N(CCCl)CCCl)cc1)NC(C)=O` (stereo not given), the inhibition was -43.1% (inactive).
On to `CCCCCCNC(=O)N[C@@H](Cc1ccc(O)cc1)C(=O)NCCC[C@H]1CN2C(=NC[C@H]2C)N1CC1CCC1`, for which the inhibition was 2.9% (inactive).
Take `Nc1ccccc1-[n+]1c(-c2ccccc2)cc(-c2ccccc2)cc1-c1ccccc1`: the inhibition is -5.4% (inactive).
The result for `O=C(/C=C/c1ccc2c(c1)OCO2)c1c(O)n(CCC2=CCCCC2)c(=O)[nH]c1=O` reads 34.4% (inactive); that for `O=C(Nc1cccc(Cl)c1)c1c(O)c2c(n(Cc3ccccc3)c1=O)CCCC2`, -38.5% (inactive); that for `C[C@H]1C[C@@H](C)C(=O)[C@@H]([C@H](O)CC2CC(=O)NC(=O)C2)C1`, 88% (active).
Consider `O=c1[nH]c(=S)n(Cc2ccc(F)cc2)c(O)c1C=NCCCn1ccnc1`, for which the inhibition is -9.5% (inactive).
Regarding `CCCCOC(=O)C1=C(N)OC2=C(C(=O)CCC2)[C@]12C(=O)N(C)c1ccccc12`, the inhibition was 2.2% (inactive).
On to `CCCCCn1c(=O)c(C(=O)NCc2ccncc2)c(O)c2ccccc21`, for which the inhibition is 21.6% (inactive).
Take `O=Cc1cn(Cc2c(F)cccc2Cl)c2ccccc12`: the inhibition was 66% (active).
Consider `COC(=O)c1c(C)n(Cc2ccc3c(c2)OCO3)c2ccc(O)cc12`, for which the inhibition was 48.3% (active).
Then `CN1CCN(c2nc([N+](=O)[O-])nn2C)CC1`, with -15.4% (inactive); and `C/C(=N\N1CCCCCC1)c1c(O)n(C2CCCCC2)c(=O)[nH]c1=O`, with -7.2% (inactive); and `CCCCN1C(=O)/C(=C/C=C/c2ccco2)C(=O)NC1=S`, with -32.6% (inactive).
Consider `O=C1NC(=O)C(=Cc2ccc3ccccc3c2)C(=O)N1`, for which the inhibition is -4.2% (inactive).
`NC(=S)c1cn(C2OC(CO)C(O)C2O)c2ncnc(N)c12` (stereo not given): the inhibition is 104% (active).
As for `Cc1ccsc1C(=O)C1CCCN(Cc2cc3ccccc3o2)C1` (stereo not given), the inhibition was 75.6% (active).
As for `CCCCCCn1c(=O)c(C(=O)Nc2nc(CC(=O)OCC)cs2)c(O)c2ccccc21`, the inhibition is 58.7% (active).
For `CCCCOP(=O)(OCCCC)/C(C#N)=C(/C)O`, the inhibition was -14.2% (inactive).
Regarding `O=S(=O)(c1ccc(Cl)cc1Cl)N1CCCC1c1cccnc1` (stereo not given), the inhibition was -4.1% (inactive).
For `CCC(=O)c1cn(Cc2ccccc2C#N)c2ccccc12`, the inhibition is 8.5% (inactive).
Regarding `Cc1c(C=O)c2ccccc2n1Cc1ccccc1F`, the inhibition was 5% (inactive).
Turning to `Cc1cccc(N2C(=O)NC(=O)/C(=C\C=C\c3ccco3)C2=O)c1`, the inhibition was -6.1% (inactive).
In the case of `CCC(C)C12CN3CCN(CC(C)(C3)C1=O)C2` (stereo not given), the inhibition was 4.3% (inactive).
`CCN(CC)CCN=Cc1c(O)n(Cc2ccco2)c(=O)[nH]c1=O`: the inhibition was -5.5% (inactive).
As to `CN(Cc1ccccc1)Cc1ccccc1OC(=O)N(C)C`, the inhibition is 2.4% (inactive).
As to `CCn1cc(C(=O)NCc2ccccc2)c2ccccc21`, the inhibition is -16.6% (inactive).
Then `c1cncc(C2Nc3cccc4cccc(c34)N2)c1`, with 54.6% (active) and -3.4% (inactive); and `CCOC(=O)CNC(=S)N1CC2C[C@@H](C1)Cn1c2cccc1=O`, with 0.7% (inactive).
In the case of `O=C(CSC1c2ccccc2-c2ccccc21)N/N=C/c1ccccc1O`, the inhibition was 80.9% (active).
The result for `CC1CCN(S(=O)(=O)c2ccc(NN=C(C#N)C#N)cc2)CC1` reads -29.8% (inactive).
On to `Cc1ccc(N2C(=O)NC(=O)/C(=C/C=C/c3ccco3)C2=O)cc1`, for which the inhibition is 87.4% (active).
The result for `CC(C)C(=O)c1cn(Cc2ccccc2C#N)c2ccccc12` reads -11.1% (inactive); that for `CCc1ccc(N2C(=O)NC(=O)/C(=C\C=C\c3ccco3)C2=O)cc1`, 89.4% (active); that for `O=P(O)(O)C#Cc1ccccc1`, -12.9% (inactive).
In the case of `O=C1NC(=O)N(Cc2ccccc2)C(=O)/C1=C\c1ccco1`, the inhibition is -5.6% (inactive).
With `Cc1ccsc1C(=O)C1CCCN(Cc2ccc(O)cc2)C1` (stereo not given), the inhibition was -32.6% (inactive).
As to `Cc1cnn(C2CCN(C)CC2)c1N`, the inhibition is -8.2% (inactive).
Regarding `c1ccc(-c2cc(-c3ccccc3)[n+](-c3ccccc3)c(-c3ccccc3)c2)cc1`, the inhibition is 65.7% (active).
For `CN[C@H]1C[C@H]2O[C@@](C)([C@H]1OC)n1c3ccccc3c3c4c(c5c6ccccc6n2c5c31)C(=O)NC4`, the inhibition is 1.7% (inactive).
Regarding `O=Cc1cn(Cc2ccccc2F)c2ccccc12`, the inhibition was 30.3% (inactive).
Take `CCCCCn1c(=O)c(C(=O)Nc2nc(CC(=O)OCC)cs2)c(O)c2ccccc21`: the inhibition was -28.8% (inactive).
In the case of `CN(CCCCC(=O)/C=N/O)Cc1ccccc1` (tested in a mixture with another compound), the inhibition was -7.6% (inactive).
On to `Cc1cc(C=C2C(=O)NC(=S)NC2=O)c(C)n1C1CCCC1`, for which the inhibition is 24.9% (inactive).
As for `Cc1cc(C)n(-c2ccc(NN=C(C#N)C#N)cc2)n1`, the inhibition was 41.2% (active).
As to `COCCCN=Cc1c(O)[nH]c(=S)[nH]c1=O`, the inhibition is -7.3% (inactive).
`CC(=O)[C@@]1(O)CC[C@H]2[C@@H]3CC=C4C[C@@H](O)CC[C@]4(C)[C@H]3CC[C@@]21C`: the inhibition is -24.8% (inactive).
The result for `C[C@@H]1C[C@H]2OC(=O)C3(CO3)[C@H]2[C@H](O)[C@]2(C)C(=O)C3OC3[C@@H]12` (stereo not given in full) reads 65.6% (active); that for `CCCCn1c(=O)c(C(=O)Nc2ccccc2)c(O)c2ccccc21`, 14.3% (inactive).
For the compound `CC(C)n1c(O)c(C2c3cc(Cl)ccc3Oc3[nH]c(=O)n(C(C)C)c(=O)c32)c(=O)[nH]c1=O` (stereo not given), the inhibition was 61.3% (active).
In the case of `O=C(NC(Cc1cnc[nH]1)C(=O)O)c1ccccc1` (stereo not given), the inhibition is -20.8% (inactive).
Then `CCOC(=O)C1=C(N)OC2=C(C(=O)CCC2)C12C(=O)N(C)c1ccccc12` (stereo not given), with -7.5% (inactive); and `Cc1cc(=O)oc2cc(OCC(=O)N3CCC(C(=O)O)(c4ccccc4)CC3)ccc12`, with -7.5% (inactive).
`CCCCCn1c(=O)c(C(=O)Nc2ccccc2)c(O)c2ccccc21`: the inhibition was -20.5% (inactive).
For the compound `CC(=O)c1c(O)n(-c2cccc(Cl)c2)c(=O)[nH]c1=O` (tested in a mixture with another compound), the inhibition is 1.2% (inactive).
In the case of `Cc1ccsc1C(=O)C1CCCN(Cc2cnc(N(C)C)s2)C1` (stereo not given), the inhibition is -26.4% (inactive).
Turning to `CC[C@@]1(O)C(=O)OCc2c1cc1n(c2=O)Cc2cc3c(NC(=O)CN)cccc3nc2-1`, the inhibition is 7.7% (inactive).
In the case of `COc1ccc(/C=C/C(=O)c2c(O)n(CCC3=CCCCC3)c(=O)[nH]c2=O)cc1OC`, the inhibition is 14.2% (inactive).
Consider `CC1CCCCN1Cc1c[nH]c2ccccc12` (stereo not given), for which the inhibition is -3.8% (inactive).
Consider `CN(C)C(=O)Oc1ccc2c(c1)O/C(=C\c1cccc([N+](=O)[O-])c1)C2=O`, for which the inhibition is -9.1% (inactive).
Take `COCc1ccc(CN2CCCC(C(=O)c3sccc3C)C2)o1` (stereo not given): the inhibition is -44.8% (inactive).
Consider `Cc1nn(Cc2ccccc2)c(Cl)c1C(=O)OCC(=O)Nc1cccc2ccccc12`, for which the inhibition is -17.7% (inactive).
For `Cc1ccc(N2CCN(CCc3ccccc3)CC2)cc1`, the inhibition is 10.7% (inactive).
For the compound `N#CC(C#N)=NNc1ccc(-n2ccc(C(F)(F)F)n2)cc1`, the inhibition was 36.7% (active).
`C=CCn1c(O)c(C(CC)=NCCc2ccccc2)c(=O)[nH]c1=O`: the inhibition was -24.2% (inactive).
Turning to `O=C(CSC1c2ccccc2-c2ccccc21)N/N=C/c1ccccc1C(=O)O`, the inhibition was -22.4% (inactive).
As for `CCOc1cc2c(cc1OCC)-n1cccc1C(c1ccccc1OC)NC2` (stereo not given), the inhibition was 4.7% (inactive).
`O=C1NC(=O)N(c2ccccc2)C(=O)/C1=C/c1ccoc1`: the inhibition is -13.5% (inactive).
As for `CCCCC(CC)COCCCN=Cc1c(O)[nH]c(=S)[nH]c1=O` (stereo not given), the inhibition was 34.9% (active).
The result for `CCOC(=O)c1c(C)n(Cc2ccc3c(c2)OCO3)c2ccc(O)cc12` reads -7.9% (inactive).
`CCOC(=O)CCN=Cc1c(O)n(-c2ccc(Br)cc2)c(=O)[nH]c1=O`: the inhibition is -27.1% (inactive).
Take `CC1=CC2/C=C(\C)CCC(O)C(O)/C=C/C(=O)C23C(=O)NC(CC(C)C)C3C1C` (stereo not given): the inhibition is 90.7% (active).
As for `CCOC(=O)c1c(-n2c(C)cc(C=C3C(=O)NC(=O)NC3=O)c2C)sc2c1CCCC2`, the inhibition is 1.7% (inactive).
Consider `O=S(=O)(c1ccc(Cl)cc1)N1CN2CCN(C2)C1`, for which the inhibition was -10.2% (inactive).
Consider `Cc1cc(N2CCCC2)ccc1C=C(C#N)C#N`, for which the inhibition was -24.7% (inactive).
Turning to `Cc1ccc(CN2CCCC(C(=O)c3sccc3C)C2)o1` (stereo not given), the inhibition is -19.5% (inactive).
As to `CN(C)c1ccc(C=C(C#N)C#N)cc1`, the inhibition was -35.8% (inactive).
As for `O=C(CNC(=O)OCc1ccccc1)NCC(=O)Nc1ccc(Br)cc1C(=O)c1ccccc1`, the inhibition was 22% (inactive).
Take `O=[N+]([O-])c1ccc(N2CCNCC2)cc1N1CCCCCC1`: the inhibition was -7.5% (inactive).
For `Cc1c(-c2cccc(Cl)c2)nc2ccccc2c1C(=O)N1CCC2(CC1)OCCO2`, the inhibition is -11.2% (inactive).
The result for `CCN1C(=O)C(=C/C=C/c2ccco2)C(=O)N(CC)C1=S` reads -25.5% (inactive).
`COc1cc(/C=C(/C)[N+](=O)[O-])ccc1OCc1ccccc1Cl`: the inhibition was 86.8% (active).
For `CC(C)CN1CCN(Cc2ccc(C(F)(F)F)cc2)CC1CCO` (stereo not given), the inhibition is -10.4% (inactive).
On to `O=C1NC(c2cccnc2)Nc2sc3c(c21)CCCC3` (stereo not given), for which the inhibition is -24.5% (inactive).
In the case of `CN1C(=O)/C(=C/C=C/c2ccco2)C(=O)NC1=S`, the inhibition is -4.7% (inactive).
`C=C(C)Cn1c(=O)n(CC2CS2)c2ccccc21` (stereo not given): the inhibition was 8.9% (inactive).
For `COc1ccc(/C=C/C(=O)c2c(O)n(CCC3=CCCCC3)c(=O)[nH]c2=O)cc1`, the inhibition is 79.8% (active).

For orientation: inhibition means the relative decrease from the control value, in per cent.
